Measurements as given in PubChem BioAssay (NCI).
About 83,000 compounds went through this panel and 20% of them were active in at least one assay; those are over-represented in the sample as a whole.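 Plates (96-well) were seeded with cells, treated with compound at one concentration, and incubated for 48 hours before percent growth was determined.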 A number with no mark means an inactive call. The source made the active and inactive calls. The calls were made as follows: active = growth percent below 10; inactive = the rest.

What was measured:
Assay in all cases: NCI-60 one-dose screen, 48 h (100 = growth as untreated, 0 = no growth, -100 = all killed)
[1] = tested on: A549/ATCC NSCLC; conditions: 10 µM unless noted
[2] = tested on: DU-145 prostate; conditions: 10 µM unless noted
[3] = tested on: K-562 leukemia; conditions: 10 µM unless noted
[4] = tested on: RXF 393 renal; conditions: 10 µM unless noted
[5] = tested on: SF-295 CNS; conditions: 10 µM unless noted
[6] = tested on: UACC-257 melanoma; conditions: 10 µM unless noted
[7] = tested on: HCT-15 colon; conditions: 10 µM
[8] = tested on: HT29 colon; conditions: 10 µM unless noted
[9] = tested on: LOX IMVI melanoma; conditions: 10 µM unless noted
[10] = tested on: SN12C renal; conditions: 10 µM unless noted
[11] = tested on: CAKI-1 renal; conditions: 10 µM unless noted
[12] = tested on: A498 renal; conditions: 10 µM unless noted
[13] = tested on: HL-60(TB) leukemia; conditions: 10 µM unless noted
[14] = tested on: MOLT-4 leukemia; conditions: 10 µM
[15] = tested on: OVCAR-8 ovarian; conditions: 10 µM unless noted
[16] = tested on: OVCAR-4 ovarian; conditions: 10 µM unless noted
[17] = tested on: SK-OV-3 ovarian; conditions: 10 µM unless noted
[18] = tested on: HS 578T breast; conditions: 10 µM unless noted
[19] = tested on: BT-549 breast; conditions: 10 µM
[20] = tested on: HCC-2998 colon; conditions: 10 µM unless noted

Compound	growth [1]	growth [2]	growth [3]	growth [4]	growth [5]	growth [6]	growth [7]	growth [8]	growth [9]	growth [10]	growth [11]	growth [12]	growth [13]	growth [14]	growth [15]	growth [16]	growth [17]	growth [18]	growth [19]	growth [20]
O=[As]c1ccc(C(=O)c2ccc(Oc3ccccc3)cc2)cc1 (stereo not drawn)	-94.8% (active)	-94% (active)	-17.8% (active)	-100% (active)	-65.1% (active)	-99.4% (active)	-78.3% (active)	-77.6% (active)	-91.2% (active)	-98.4% (active)	-53.7% (active)	-97.7% (active)	-23.4% (active)	-25.2% (active)	-97.3% (active)	-91.2% (active)	-100% (active)	59.7%	-98.8% (active)	-93.9% (active)
CC(C)CCC1(CCO)C(=O)NC(=S)NC1=O	91.9%	107%	120%	120%	103%	100%	91.7%	99.3%	104%	100%	102%	93.7%	98.1%	113%	101%	109%	108%	114%	109%	107%
O=[N+]([O-])c1cccc([As]=[As]c2cccc([N+](=O)[O-])c2)c1 (stereo not drawn)	-75.2% (active)	-100% (active)	-21.7% (active)	-96.1% (active)		-94.4% (active)	-83.5% (active)	-61.6% (active)	-55.4% (active)	-96% (active)	-95.9% (active)	-98.8% (active)	-57% (active)	-37.4% (active)	-70% (active)	-99.2% (active)	-100% (active)	6.73% (active)	-97.7% (active)	-90.6% (active)
OC1(c2ccc(Cl)cc2Cl)c2ccccc2C2=NCCN21 (stereo not drawn)	103%	109%	81.1%	-13% (active)	95.3%	86.2%	101%	92.2%	90.7%	92.4%	-21.8% (active)	94.4%	63.3%	78.9%	102%	105%	89.5%	77.7%	93.5%	75.3%
[O]=[Sn]([CH]1CCCCC1)[CH]1CCCCC1	-83.3% (active)	-98% (active)	-8.85% (active)	-99% (active)	-85.6% (active)	-88.3% (active)	-78.1% (active)	-52.8% (active)	-89.6% (active)	-80.5% (active)	-93.5% (active)	-98% (active)	7.49% (active)	6.59% (active)	-66.2% (active)	-98.7% (active)	-98.2% (active)	-19.5% (active)	-99.3% (active)	-98.6% (active)
S=P(NC1CCCCC1)(N1CC1)N1CC1	101%	108%	61.4%	102%	110%	116%	108%	101%	96.5%	98.1%	95.1%	96.2%	91.3%	99.1%	104%	100%	131%	114%	120%	131%
COc1cc2c(cc1OC)CN(C)C(C)C2 (stereo not drawn)	93.6%	109%	101%	118%	99%	104%	102%	93.2%	95.1%	94.2%	101%	84%	87.9%	113%	105%	103%	103%	107%	115%	97.5%
O=CN1N=C(c2ccc3c(c2)OCO3)CC1c1sc(N(CCCl)CCCl)nc1Cl (stereo not drawn)	83.9%	107%	85.4%	109%	104%	84.4%	99.5%	97.9%	100%	94.8%	82.1%	97.7%	88.6%	79.3%	92.9%	100%	90%	79.8%	94.7%	106%
O=S(=O)(c1ccc(Cl)cc1)C(Cl)(Cl)Cl	56.6%	49.4%	19.6%	-5.22% (active)	78.2%	28.2%	39%	12.2%	35.1%		-6.81% (active)	56.4%	1.02% (active)	16.2%	58.5%	61.6%	84.9%	55.8%	34.1%	18.3%
CC(C)(C)NCC(O)c1ccccc1Cl (stereo not drawn)	11.5%	-27.8% (active)	17.5%	-19.8% (active)	-3.79% (active)	54.5%	58.9%	2.91% (active)	35.1%	24.1%	54.6%	-9.2% (active)	1.68% (active)	31.6%	9.87% (active)	60.3%	9.23% (active)	3.29% (active)	35.2%	-28.8% (active)
Cc1cc(C)nc(C)c1.[Cl][Hg][Cl]	97.2%	102%	83.6%	124%	94.9%	93.8%	101%	95.7%	80.2%	104%	96.4%	120%	93.7%	92%	100%	103%	110%	108%	100%	114%
S=P(Nc1ccccc1)(Nc1ccccc1)c1ccccc1	91.8%	122%		98.5%	102%	102%	104%	104%	89.1%	104%	71.4%	70.6%			111%	104%	108%	107%	101%	93.6%
CC1=C(SCCC(=O)OCC(=O)NCCC[Te]c2ccccc2)C(=O)c2ccccc2C1=O	0.0697% (active)	-6.6% (active)	10.2%	25%	-35.6% (active)	55.1%	10.4%	11.2%	-12.6% (active)	7.58% (active)	27.4%	-11.8% (active)	-2.74% (active)	0.655% (active)	5.76% (active)	87.4%	-36.8% (active)	-16.9% (active)	-6.68% (active)	10.1%
C1CNC2CCCC2C1 (stereo not drawn)	110%	107%	112%	93.1%	104%	106%	99.2%	102%	101%	111%	103%	107%	117%	116%	106%	102%	108%	111%	102%	107%
ClCCN(CCCl)c1nc(Cl)c(C2CC(c3ccccc3)=NN2c2ccccc2)s1 (stereo not drawn)	88.9%	99.7%	68.3%	94.2%	98.6%	85.8%	101%	82.5%	85.3%	90.4%	81.4%	103%	101%	75.4%	90.3%	87.1%	82.9%	87.4%	99.3%	110%
CC(C)C1c2ccc(O)cc2Oc2nc(N)c(C#N)c(N)c21 (stereo not drawn)	91.4%	115%	92.5%		107%	105%	107%	109%	103%	103%	93.5%	88.4%	102%	98.1%	96.2%	101%	116%	91.4%	84.2%	
CC[C@@H](C)/C=C(C)/C=C/C(=O)c1c(O)c(-c2ccc(O)cc2)cn(O)c1=O	3.85% (active)	15.5%	12.1%	19.8%	-28.7% (active)	-29.8% (active)	30.7%		3.82% (active)		-54.9% (active)	39.3%			4.95% (active)		17.8%	48%	18%	36.4%
